# Test results reported in the supplement of paper PMC12636033.
# ± gives the standard deviation of the averaged measurements. The full ranking holds about 33,000 sequences; the median of “E-score (rank enrichment, -0.5 to 0.5)” is about -0.0043, and the highest 2% start at about 0.24. The entries come from a sample that favours the highest values as a whole.
# Test system: 2Sp-muMax20 (muMax20 with two 2,6-bis(methyl)pyridine Cys staples)
# Assay: PBM 8-mer E-score (E-score (rank enrichment, -0.5 to 0.5)); higher = stronger preferential binding
# Experimental: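 Protein binding microarray (universal PBM chip covering all 10-mers in fixed probe flanks) with chemically synthesized human Max(13-93) bHLH-LZ analogs (not full-length Max) bearing noncanonical residues (hArg, Tha, Aib, Nle at 65) and aromatic Cys staples. Read-out per 8-mer (and its reverse complement): E-score (rank-based enrichment, -0.5 to 0.5) and Z-score of median probe intensity.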
row,Sequence,PBM 8-mer E-score
1,TCCCATAA,0.0959 ± 0.053
2,AACACACA,0.118 ± 0.081
3,ACACGTGT,0.421 ± 0.015
4,TATGCCGA,-0.0358 ± 0.062
5,AAAGGCCG,0.281
6,GCGCGCGA,0.149 ± 0.071
7,TGCCCCAA,0.274 ± 0.016
8,CTATATCC,0.169 ± 0.018
9,AAAGGAGA,0.0434 ± 0.019
10,CGCCCTAC,-0.00866 ± 0.015
11,AATGCGCA,0.229 ± 0.021
12,ACTCGGGC,-0.209 ± 0.095
13,ATAAAGCG,0.0648 ± 0.005
14,AAATACGT,0.112 ± 0.06
15,CTACTTTA,0.0402 ± 0.06
16,ATAACAAG,0.221 ± 0.044
17,ATGTATAA,0.277 ± 0.046
18,GATTCAAA,0.0206 ± 0.051
19,CACGTGTA,0.389 ± 0.023
20,CATGCTTA,0.223 ± 0.018
21,TCGTGTCA,-0.0282 ± 0.02
22,ATATGTGA,0.311 ± 0.022
23,CGGATAGC,-0.0994 ± 0.018
24,AACCCATG,0.139 ± 0.032
25,AATTACCC,0.237 ± 0.0059

row,Sequence,PBM 8-mer E-score
1,CCTAATTA,0.0904 ± 0.21
2,GCGCGCAC,0.203 ± 0.035
3,GCATAGTA,0.273 ± 0.032
4,CTAAATAA,0.126 ± 0.07
5,ACACCATG,0.0073 ± 0.025
6,CGGCTCAG,-0.245 ± 0.011
7,ATTTAAAG,0.0431 ± 0.059
8,GAGTTATA,0.104 ± 0.048
9,TAATCCAA,0.256 ± 0.031
10,ATCAATTC,0.159 ± 0.024
11,ACGTGTTA,0.352 ± 0.0043
12,CCATTATA,0.257 ± 0.045
13,ATCTACTA,0.263 ± 0.086
14,GACGTGGC,0.0114 ± 0.026
15,ATCATGTC,0.25 ± 0.02
16,ATCTACTC,-0.0118 ± 0.032
17,CAAAGAGG,0.00199 ± 0.021
18,GTGTGGAA,0.118 ± 0.01
19,CTCATTAA,0.273 ± 0.031
20,AGGGTGGC,0.0126 ± 0.068
21,CATGCACC,0.161 ± 0.0063
22,CCCGTCCA,-0.241 ± 0.017
23,ACGCGCGG,0.156 ± 0.098
24,CACGTGAC,0.406 ± 0.011
25,GTGCGTTA,0.00978 ± 0.021

row,Sequence,PBM 8-mer E-score
1,AAAATATG,0.114 ± 0.021
2,ACGTGATC,0.17 ± 0.081
3,ACACCGCT,-0.116 ± 0.068
4,ATTATACC,0.238 ± 0.031
5,ACGCGAAC,0.0549 ± 0.069
6,CACAAATC,0.052 ± 0.071
7,GCGTGTTA,0.103 ± 0.02
8,AAATGGCA,0.155 ± 0.028
9,GAGGGTTA,0.064 ± 0.0085
10,CGAGGCTC,-0.224 ± 0.035
11,CCCCTCCC,0.311 ± 0.014
12,CATGATAG,0.0923 ± 0.043
13,AAATTATA,0.301 ± 0.063
14,ACCAAATG,-0.043 ± 0.09
15,ATATTAGC,0.166 ± 0.0073
16,ATATTATA,0.268 ± 0.047
17,TCCCCCAA,-0.174 ± 0.034
18,TATTATCA,0.122 ± 0.025
19,CATAAATA,0.33 ± 0.059
20,ATTAGGTA,0.0384 ± 0.028
21,CTGGTGTA,-0.00226 ± 0.005
22,ATCGTAAG,-0.0242 ± 0.048
23,ACGCACGT,0.277 ± 0.0066
24,CTTTCCGA,-0.294 ± 0.038
25,AATATGGA,0.104 ± 0.011

row,Sequence,PBM 8-mer E-score
1,CTAACATC,0.0136 ± 0.022
2,GCGTAGGA,0.112 ± 0.03
3,CCAAAGGA,-0.134 ± 0.0027
4,ATGATAGG,0.00318 ± 0.11
5,AAGGCCGG,-0.146 ± 0.023
6,AATAGTGA,-0.033 ± 0.029
7,CGCTTAAA,0.0219 ± 0.026
8,CCGCCCCG,0.22 ± 0.037
9,CTGCCCAA,-0.0288 ± 0.022
10,CAGTACTA,0.128 ± 0.056
11,ACAAGCAC,-0.115 ± 0.13
12,ATACCCAC,0.197 ± 0.059
13,AATTGGGT,0.2483 ± 0.0021
14,TCCCGCCA,-0.0738 ± 0.002
15,AGGAGGCG,0.0177 ± 0.059
16,ACCCCAAG,0.167 ± 0.067
17,CAACCAAC,-0.132 ± 0.022
18,AACGTGCG,0.129 ± 0.11
19,GACATAAC,0.146 ± 0.026
20,AATTAATT,0.242 ± 0.031
21,TGTATACA,0.315 ± 0.067
22,GAGGCCGC,-0.291 ± 0.046
23,ACGTAGAG,-0.0148 ± 0.051
24,TGCTTACA,0.114 ± 0.016
25,CCCACCAA,0.127 ± 0.019

row,Sequence,PBM 8-mer E-score
1,CAGCCCCC,-0.165 ± 0.099
2,CATGTTAG,0.111 ± 0.049
3,GCCCCTCC,0.237 ± 0.036
4,CGACTGGC,-0.148 ± 0.052
5,TCCCTCCA,-0.114 ± 0.086
6,AAATCCCT,-0.0147 ± 0.019
7,CATTGTCA,-0.0464 ± 0.016
8,TTATTCAA,0.133 ± 0.037
9,GATCAACA,-0.111 ± 0.05
10,AGCACCGC,-0.216 ± 0.056
11,CGCGGTCA,-0.174 ± 0.092
12,GACATATA,0.12 ± 0.0021
13,CCTTATGC,0.0835 ± 0.078
14,CTCGGGTA,-0.193 ± 0.024
15,TAACCTCA,-0.00886 ± 0.051
16,GCTTGTCA,-0.15 ± 0.028
17,ATATGATG,0.181 ± 0.031
18,ACCCCACC,0.236 ± 0.05
19,AATATAAG,0.249 ± 0.07
20,GAGGCCTA,-0.184 ± 0.066
21,ATAAAACG,0.145 ± 0.057
22,CCGAAGCC,-0.258 ± 0.035
23,CCCACTTA,0.236 ± 0.023
24,ATACTGTC,0.183 ± 0.041
25,CTACACTA,0.111 ± 0.081

row,Sequence,PBM 8-mer E-score
1,CTACATAA,0.122 ± 0.021
2,GATTAATA,0.274 ± 0.062
3,CTTGATAA,0.0868 ± 0.0083
4,CTAACACA,0.0336 ± 0.063
5,GGGGAAGA,0.0842 ± 0.0073
6,ACTGGCGC,0.0318 ± 0.075
7,CTTTCAAA,0.236 ± 0.026
8,CCAATAAA,0.211 ± 0.035
9,ATTACCCG,-0.0469 ± 0.081
10,AGCGTTAA,0.0977 ± 0.058
11,AGAACGGA,-0.258 ± 0.028
12,AGTGGGTA,0.166 ± 0.0072
13,ATAATTTG,0.183 ± 0.083
14,GGTAAGAC,-0.0928 ± 0.022
15,CGCGCAGC,-0.126 ± 0.023
16,AACATAAG,0.0487 ± 0.042
17,CATAATAG,0.237 ± 0.028
18,ATTTGAAA,0.168 ± 0.12
19,AATCCCAC,0.00653 ± 0.032
20,CCGCCGCC,-0.00332 ± 0.019
21,CAGCACTC,0.0109 ± 0.049
22,ACTCCCCC,-0.187 ± 0.021
23,GTCAATTA,0.0735 ± 0.075
24,GTGTACAA,0.198 ± 0.029
25,ACCCACCA,0.178 ± 0.043

row,Sequence,PBM 8-mer E-score
1,AGCATTAC,-0.0132 ± 0.0023
2,GCCCCAAC,0.267 ± 0.013
3,CATGTGGG,0.329 ± 0.026
4,CCGCTTGC,-0.142 ± 0.036
5,AGTTCCCC,-0.0334 ± 0.025
6,ATACTACC,0.147 ± 0.029
7,TACGTGAA,0.0426 ± 0.043
8,CCACGTAG,-0.11 ± 0.053
9,TAGCCCAA,0.0851 ± 0.013
10,CTAATCAG,-0.0147 ± 0.026
11,ATATTATC,0.0885 ± 0.023
12,ATGATACG,0.271 ± 0.071
13,CAAGGCTG,-0.037 ± 0.11
14,AATTATCA,0.198 ± 0.045
15,ACATACAC,0.0759 ± 0.032
16,AGATGTGG,0.0241 ± 0.00082
17,CTGCATTC,-0.000675 ± 0.052
18,AACCCACG,0.17 ± 0.037
19,CTTGTTTA,-0.0208 ± 0.029
20,CTCCCCAC,0.278 ± 0.015
21,GAATATAA,0.215 ± 0.056
22,ATCACGTG,0.397 ± 0.047
23,GTATCAAA,0.167 ± 0.037
24,ACGTGCAA,0.212 ± 0.029
25,ATATTTTA,0.245 ± 0.02
